SMILES strings stand for the structures. Active and inactive are the calls of the source.

Test [1] is described as follows: A549 cell viability effects, profiling panel, calcein-AM fluorescence, 48 h, basal (AID 1162). The settings on record: higher = more signal.
Test [2] in a line: adipocyte viability effects, profiling panel, cell-based, 3T3-L1 adipocytes, calcein-AM fluorescence, 48 h, basal (AID 1163). The settings on record: 3T3-L1 adipocytes viability, higher = more signal.
The nature of test [3]: HepG2 cell viability effects, profiling panel, calcein-AM fluorescence, 48 h, basal (AID 1164). To be noted: higher = more signal.
Test [4] in a line: MM1S cell viability effects, profiling panel, calcein-AM fluorescence, 48 h, basal (AID 1165).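 Note: viability of MM1S multiple myeloma cells under basal unstimulated conditions.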 The settings on record: higher = more signal.
Test [5] is described as follows: basal RPMI8226 viability, no added stimulus, profiling panel, cell-based, calcein-AM fluorescence, 48 h, PK04 Diversity Set (AID 1166).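 Note: cells grown under basal conditions without added stimulus.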 The settings on record: RPMI8226 myeloma viability, higher = more signal.
Test [6] in a line: basal HepG2 mitochondrial membrane potential changes, profiling panel, cell-based, JC-1 fluorescence, 24 h, 100 nL compound (AID 1167). The settings on record: higher = more signal.
The nature of test [7]: basal 3T3-L1 adipocyte mitochondrial potential changes, profiling panel, cell-based, JC-1 fluorescence, 3T3-L1 adipocytes, 24 h, 100 nL compound (AID 1168). To be noted: JC-1 mitochondrial fluorescence, higher = more signal, called active from +8 up or from −8 down.
Test [8] in a line: basal RPMI8226 mitochondrial membrane potential changes, profiling panel, cell-based, JC-1 fluorescence, 24 h, 100 nL compound (AID 1169). To be noted: RPMI8226 myeloma, JC-1 mitochondrial potential fluorescence, higher = more signal.
The nature of test [9]: basal MM1S mitochondrial membrane potential changes, profiling panel, cell-based, JC-1 fluorescence, 24 h, 100 nL compound (AID 1170). To be noted: higher = more signal.
Test [10] can be described thus: A549 lung cancer cell viability effects, profiling panel, resazurin fluorescence, 24 h, PK04 Diversity Set (AID 1171). The settings on record: higher = more signal, called active from +8 up or from −8 down. On the technique in general: The colour change of resazurin is a common sign of viable cells or microbes.
Note: test concentration not given here.

For the molecule `COc1ccc([Si](C)(C)[C@H]2[C@H](CC(=O)N3CCC[C@H]3CO)O[C@@]3(C(=O)N(Cc4cccc(N5CCOC5=O)c4)c4ccccc43)[C@@H]2C)cc1`, the z-score was -0.0923 in test [1]; 0.1 in test [2]; -0.0734 in [3]; -2.19 in test [4]; -3 in test [5]; 2.76 in [6]. For the same molecule, the z-score is -0.0541 (inactive) in test [7], -0.952 in test [8], -0.0702 in test [9] and 0.299 (inactive) in test [10].

Take `CCOC(=O)C[C@H]1[C@H](OC(=O)c2ccc(C(=O)c3ccccc3)cc2)[C@@H](NC(=O)Cc2ccc(OC)cc2)c2cc(OCCCO)ccc2N1C(=O)c1ccc2ccccc2n1`: the z-score in test [1] was 1.33; in [2], -0.121; in [3] it was 0.493; in test [4], -0.854; in [5] it was -0.614; in test [6], 0.658. Moreover, the z-score in test [7] is 2.22 (inactive); in test [8] it was -0.234; in test [9], 0.567; in test [10] it was -0.383 (inactive).

Turning to `COc1ccccc1CN1C(=O)c2ccccc2[C@@]2(Cc3ccccc3N(CCCN(C)C)C2=O)[C@@H]1c1ccc(CO)cc1`, the z-score is -0.733 in test [1]; 1.31 in [2]; -0.655 in [3]; 0.229 in test [4]; -0.0261 in test [5]; 0.511 in test [6]. The z-score in test [7] was -0.459 (inactive); in [8], 0.00572; in test [9], -0.343; in test [10] it was -0.483 (inactive).

Consider `COCCOC(=O)N1C(=O)[C@@]2(c3cc(C#CC4=CCCCC4)ccc31)[C@H](C(N)=O)[C@H]1C(=O)O[C@H](c3ccccc3)[C@H](c3ccccc3)N1[C@@H]2c1ccc(O)cc1`, for which the z-score was 0.282 in [1]; 0.326 in test [2]; 0.581 in test [3]; -3.07 in test [4]; -4.54 in test [5]; -1.89 in test [6]. For the same molecule, the z-score in test [7] was 1.1 (inactive); in test [8], -1.22; in test [9], -0.992; in [10], -1.77 (inactive).

For the molecule `COC(=O)[C@@]1(Cc2ccc(F)cc2)[C@H]2c3cc(C(=O)N(C)C)n(Cc4ccc(C)o4)c3C[C@H]2CN1C(=O)c1ccccc1`, the z-score was 0.0895 in test [1]; -0.333 in test [2]; 0.625 in test [3]; -1.58 in [4]; -2.03 in test [5]; 0.0211 in test [6]. Moreover, the z-score in [7] was -1.72 (inactive); in test [8], -0.847; in test [9], -0.209; in [10], 0.501 (inactive).

On to `NCCCCCNC(=O)[C@H]1C[C@H]2C(=O)N3CCC[C@H]3C(=O)N2[C@H]1c1ccc(O)cc1`, for which the z-score in test [1] was -0.246; in test [2], 0.339; in test [3], -0.0476; in test [4] it was -1.11; in test [5], -0.177; in test [6], -0.0181. The z-score was 0.0417 (inactive) in test [7], -0.398 in test [8], 0.286 in test [9] and -0.166 (inactive) in [10].

Take `CC[C@@H]1C=C(C(=O)O)[C@H](c2ccc(C)cc2)N1S(=O)(=O)c1ccc(C)cc1`: the z-score in test [1] is -0.795; in test [2] it was -0.235; in test [3], -0.997; in test [4], 0.0477; in [5], 0.365; in test [6] it was 0.0562. Moreover, the z-score was 0.348 (inactive) in [7], 0.637 in [8], -0.643 in [9] and 0.357 (inactive) in [10].

Regarding `COCCCNC(=O)[C@@]1(Cc2ccccc2)N=C(c2ccc(OCCCO)cc2)O[C@H]1c1ccccc1CN=[N+]=[N-]`, the z-score was 0.925 in test [1]; -0.703 in test [2]; 0.941 in [3]; -0.0943 in test [4]; -1.75 in [5]; 1.31 in [6]. Besides, the z-score in test [7] was 0.571 (inactive); in test [8], -1.26; in [9], -0.918; in test [10] it was -0.484 (inactive).

As to `CC(=O)NCCCC[C@@H]1NC(=O)[C@H]2C[C@@H](C(=O)O)[C@@H](c3ccc(O)cc3)N2C1=O`, the z-score is -0.199 in test [1]; 0.766 in test [2]; -0.14 in test [3]; -2.18 in [4]; -1.3 in test [5]; 0.237 in test [6]. Besides, the z-score in test [7] was 0.328 (inactive); in [8] it was -0.621; in test [9] it was -1.55; in [10] it was 0.273 (inactive).

Consider `COCC(=C=CC[C@H](O)c1cccc(OCCO)c1)CCO`, for which the z-score in test [1] is -0.243; in [2] it was -0.214; in [3], -0.909; in [4] it was 0.269; in test [5], 0.256; in [6], -0.206. Besides, the z-score was 0.244 (inactive) in [7], -0.574 in test [8], -0.451 in test [9] and 0.614 (inactive) in test [10].

With `NC(=O)NCC#Cc1ccc2c(c1)[C@]1(C(=O)N2)[C@H](C(=O)O)[C@H]2C(=O)O[C@H](c3ccccc3)[C@H](c3ccccc3)N2[C@@H]1c1ccc(O)cc1`, the z-score was 0.715 in [1]; 0.407 in [2]; 0.611 in test [3]; -0.944 in test [4]; 0.0565 in [5]; -1.43 in test [6]. Besides, the z-score is -1.56 (inactive) in test [7], 0.123 in test [8], 0.126 in [9] and 1.22 (inactive) in test [10].

Take `[N-]=[N+]=NCc1ccccc1[C@@H]1OC(c2ccc(OCCCO)cc2)=N[C@]1(CCS(=O)(=O)c1ccccc1)C(=O)N1CCOCC1`: the z-score in [1] was 0.761; in test [2] it was 1.96; in test [3], 0.502; in test [4], 0.191; in test [5], -1.6; in test [6] it was 2.29. Besides, the z-score in test [7] is 0.78 (inactive); in test [8] it was -0.356; in test [9], -0.412; in [10], 0.218 (inactive).

For the molecule `CO[C@H]1O[C@H](CO)[C@@H](OC(=O)Nc2ccccc2)[C@@H]2OC(=O)[C@@H](Cc3ccc4ccccc4c3)C/C=C/C[C@H](Cc3ccc4ccccc4c3)C(=O)O[C@@H]12`, the z-score in [1] was 0.72; in test [2] it was 0.397; in [3], 0.705; in test [4], -0.268; in test [5] it was 0.575; in [6] it was -1. The z-score in [7] was 0.688 (inactive); in [8] it was -0.381; in test [9] it was -0.135; in test [10] it was -2.52 (inactive).

Turning to `COc1ccc([Si](C)(C)[C@@H]2[C@@H](CCO)O[C@]3(C(=O)N(Cc4cccc(N5CCOC5=O)c4)c4ccccc43)[C@H]2C)cc1`, the z-score in test [1] was -0.687; in [2] it was -0.514; in test [3], -0.769; in test [4], -2.11; in test [5] it was -4.17; in [6], 0.183. The z-score in test [7] is 1.05 (inactive); in test [8], -0.978; in test [9], -1.78; in [10] it was -1.76 (inactive).

The values above are taken from PubChem BioAssay.
